A short description of the assay: chemical genetic growth profiling, strain panel (AID 1159580).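 Note: tested at 20 µM; growth read once vehicle control cultures reached saturation at 30 °C; 1 = growth at the plate median or of vehicle wells; lower values mean less growth of the strain.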 Conditions: S. cerevisiae deletion strains, growth OD.
[1] abbreviates: locus YAL013W, strain DEP1, active compounds read low.
Setting [2] is: locus YGR078C, strain PAC10, active compounds read low.
The mark [3] stands for this setting: locus YJR075W, strain HOC1, active compounds read low.
[4] abbreviates: locus YMR263W, strain SAP30, active compounds read low.
Setting [5] is: locus YMR307W, strain GAS1, active compounds read low.
[6] abbreviates: locus YNL153C, strain GIM3, active compounds read low.
The mark [7] stands for this setting: locus YNL322C, strain KRE1, active compounds read low.
Setting [8] is: locus YPL055C, strain LGE1, active compounds read low.
Where [9] appears, read: locus YPL241C, strain CIN2, active compounds read low.
[10] abbreviates: locus YAL040C, strain CLN3, active compounds read low.
The mark [11] stands for this setting: locus YCL061C, strain MRC1 (second series), active compounds read low.
[12] abbreviates: locus YDR363W, strain ESC2, active compounds read low.
The mark [13] stands for this setting: locus YER002W, strain NOP16, active compounds read low.
Where [14] appears, read: locus YNL175C, strain NOP13, active compounds read low.
[15] abbreviates: locus YNL197C, strain WHI3, active compounds read low.
The mark [16] stands for this setting: locus YNL224C, strain SQS1, active compounds read low.
[17] abbreviates: locus YOR083W, strain WHI5 (second series), active compounds read low.

In PubChem BioAssay AID1159580 (chemical genetic matrix, 2015) one finds normalized growth data, which are given here for three compounds.

Hit rate of the full screen: of about 5,500 compounds, about 2,000 (36%) were called active. Another 18% or so got no clear call; they are omitted. The list shows a part of the results. A number with no mark means an inactive call. Cut-off read from the data, not from the text of the source: active = normalized growth mostly below about 0.91 (no sharp cut-off); inconclusive = no clear call, values can overlap the other calls; inactive = mostly above about 0.92.

Consider `CCOC(=O)CC1=Nn2c(nnc2-c2cc(Cl)cc(Cl)c2)SC1`, for which the normalized growth under setting [1] was 0.97; the normalized growth (locus YBR229C, strain ROT2, active compounds read low) was 0.905 (active); the normalized growth (locus YDL101C, strain DUN1, active compounds read low) was 0.914; the normalized growth (locus YDL134C, strain PPH21, active compounds read low) is 0.996; the normalized growth (locus YDR150W, strain NUM1, active compounds read low) is 0.857; the normalized growth (locus YEL061C, strain CIN8, active compounds read low) is 0.934. The normalized growth under setting [2] is 0.97; the normalized growth (locus YGR229C, strain SMI1, active compounds read low) was 0.979; the normalized growth (locus YHR030C, strain SLT2, active compounds read low) is 0.538 (active); the normalized growth (locus YHR087W, strain rtc3, active compounds read low) was 0.927; the normalized growth (locus YJL187C, strain SWE1, active compounds read low) is 0.913 (active); the normalized growth (locus YJR043C, strain POL32, active compounds read low) was 0.989. Further, the normalized growth was 0.811 (active) under setting [3]; 0.91 (locus YLR039C, strain RIC1, active compounds read low); 0.971 (locus YLR058C, strain SHM2 (second series), active compounds read low); 0.808 (locus YLR085C, strain ARP6, active compounds read low); 0.982 (locus YLR262C, strain YPT6, active compounds read low); 0.823 (active) (locus YML094W, strain GIM5, active compounds read low). In addition, the normalized growth was 0.955 (locus YMR219W, strain ESC1, active compounds read low); 0.965 under setting [4]; 0.806 under setting [5]; 0.95 under setting [6]; 0.823 (active) (locus YNL298W, strain CLA4 (second series), active compounds read low); 0.977 under setting [7]. Further, the normalized growth by setting is: (locus YNR030W, strain Alg12, active compounds read low) 0.914; under setting [8], 0.864; under setting [9], 1.01; (locus YPR135W, strain CTF4, active compounds read low) 0.714.

Consider `C=CCN1CC[C@]23CCCCC2[C@H]1Cc1ccc(O)cc13` (stereo not given in full), for which the normalized growth under setting [1] was 1.02; the normalized growth under setting [10] is 1.01; the normalized growth under setting [11] is 1.01; the normalized growth under setting [12] is 1.02; the normalized growth under setting [13] is 1; the normalized growth under setting [2] is 0.995. For the same compound, the normalized growth under setting [3] is 0.999; the normalized growth under setting [5] is 1.01; the normalized growth under setting [6] is 1.02; the normalized growth under setting [14] is 1.01; the normalized growth under setting [15] is 0.997; the normalized growth under setting [16] is 0.988. For the same compound, the normalized growth under setting [17] was 1.01.

Regarding `C=CCN1CCC23c4c5ccc(O)c4O[C@H]2C(=O)CC[C@@]3(O)C1C5` (stereo not given in full), the normalized growth runs as follows: under setting [1], 1.01; under setting [10], 1; under setting [11], 1; under setting [12], 1.01; under setting [13], 0.994; under setting [4], 0.998. Moreover, the normalized growth by setting is: under setting [5], 0.998; under setting [14], 0.997; under setting [15], 1.01; under setting [16], 1.01; under setting [7], 1.01; under setting [17], 1. Moreover, the normalized growth under setting [8] is 1.02 and the normalized growth under setting [9] was 1.
